HIF-2a inh: HIF-2a inhibition | actives 0.72% (n = 360,000) | AID 624352 | 786-0 RCC cells HIF-2a reporter, luciferase luminescence, overnight | inhibition, % at 18.8 µM;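 active = inhibition of the luminescence signal of 40% or more relative to plate controls, in a single-dose primary screen at 18.75 µM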
TROY NFkB inh: TROY signaling inhibition; inhibition, % at 10 µM; Q293 LMP1-TROYcd NF-kB luciferase reporter, 4 h; actives 0.98% (n = 360,000); AID 1347056;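 active = compounds whose plate-normalised and pattern-corrected inhibition of the luciferase reporter signal at the single screening dose is 50% or more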
CF NFkB inh: cystic fibrosis NF-kB activation inhibition; KKLEB NF-kB-GFP reporter, PAF-induced, GFP fluorescence overnight; inhibition, % at 5 µM; actives 0.86% (n = 360,000);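 active = at least 50% inhibition at 5 µM, scaled per plate between neutral and stimulator controls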;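 also: PAF is a Pseudomonas aeruginosa culture filtrate used as stimulus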
KKLEB cytotox: CF airway cell cytotoxicity counter-screen. KKLEB CF airway cells viability, ATPlite luminescence, overnight; active compounds read low; cells stimulated with P. aeruginosa culture filtrate. activity change (cytotoxicity), % at 5 µM. actives 0.36% (n = 360,000);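 active = corrected activity change at or below -50% at 5 µM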
Peg3 promoter: inhibitors of Peg3 promoter | HeLa PEG-Prom luciferase reporter, luminescence, overnight | inhibition, % at 20 µM | actives 1.7% (n = 360,000) | AID 588405;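 active = inhibition of at least 50% at 20 µM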
TWEAK Fn14 block: blocks TWEAK-Fn14 interaction in a reporter cell assay; TWEAK-stimulated Fn14 reporter cells, luciferase luminescence, 8 h; inhibition, % at 10 µM; actives 2% (n = 360,000); AID 1159606; in the data active = inhibition above about 50%
Of the large screens only hits and unclear results are named; the others gave an inactive call. Compounds with a hit are over-represented: about 4% of the library has one in this group of screens.

Cc1cc(C)c(S(C)(=O)=O)c(Oc2ccccc2C)n1	none
COCCCNc1ccn2nc(-c3cccc(Cl)c3)cc2n1	none
CCN(CC)CCNC(=O)c1ccc(NC(=O)Cc2cccc3ccccc23)cc1	none
O=C(c1ccc(CSc2nc3ccncc3[nH]2)cc1)N1CCN(c2cccc(Cl)c2)CC1	TROY NFkB inh 54, TWEAK Fn14 block 61
CCCOc1ccc(/C=C2/C(=O)ON=C2C)cc1Cl	Peg3 promoter 65
Cc1cccc(NC(=S)N=Nc2c(O)n(CN3CCOCC3)c3ccccc23)c1C	TWEAK Fn14 block 50.3
CCCCCCN1CCN(C2CN(Cc3cn(Cc4ccc(Cl)cc4)nn3)S(=O)(=O)C2)CC1 (stereo not given)	none (no result: CF NFkB inh, KKLEB cytotox, Peg3 promoter)
FC(F)(F)c1cccc(NC(=S)Nc2ccc(Cl)c(Cl)c2)c1	none
CC1CCN(c2ccc(-c3ccc(NC(=O)C(F)(F)F)cc3)nn2)CC1	TWEAK Fn14 block 62.2
Cn1c(=O)c(C(=O)NNC(=O)c2cccc(Cl)c2)c(O)c2ccccc21	CF NFkB inh 73, Peg3 promoter 64
O=C(Nc1ccc(N2CCCCC2)c(Cl)c1)c1cccnc1	none
COc1ccc(/C=C2\SC(=S)N(CCCC(=O)Nc3ccccn3)C2=O)cc1OC	HIF-2a inh 40, TWEAK Fn14 block 52
O=C(C1CC1)N1CCc2cc(Br)cc(S(=O)(=O)NCCCN3CCCCC3)c21	none
COC(=O)C1=C(C)N(Cc2ccccc2)C(=NCCc2c[nH]c3ccccc23)N[C@H]1c1cccc(F)c1	Peg3 promoter 102
COc1cc(-c2ccc3sc(-c4ccsc4)c(C#CCO)c3c2)cc(OC)c1OC	Peg3 promoter 56, TWEAK Fn14 block 60
Nc1nc2ccccc2n1/N=C/c1cccnc1	none
Cc1cc(C)c2nc(NCCCNC(=S)NCCCN(C)C)c(C#N)cc2c1	Peg3 promoter 91
CC(C)c1ccc(C2c3[nH]c4ccccc4c3C[C@H]3C(=O)N(c4ccccc4C(=O)N4CCC[C@@H]4C(=O)O)C(=O)N23)cc1 (stereo not given in full)	TROY NFkB inh 66
Cc1[nH]c(-c2ccc(F)cc2)cc1C(=O)N1CCN(c2ccc(Cl)cc2)CC1	TWEAK Fn14 block 89
CC(C1CC1)N(Cc1ccccc1)C(=O)NC(=O)c1cccc(F)c1 (stereo not given)	none
CCOC(=O)C(=O)CC(=O)c1ccc2c(c1)OCCO2	TROY NFkB inh 72
Cc1c(OCC(=O)NC2CC(C)(C)NC(C)(C)C2)ccc2c3c(c(=O)oc12)CCC3	none
Cc1ccn2cc(CSc3ccccc3)nc2c1	none
CCOc1cc(/C=N/NC(N)=O)cc(Br)c1OCc1ccccc1F	none
Cc1ccc(Nc2nc(Cl)nc(N(C)C#N)n2)cc1	TWEAK Fn14 block 89.5
CCOc1ccc(N(CC(=O)N2CCCC2)S(=O)(=O)c2ccc(F)cc2)cc1	none
COc1ccc(OCC(O)CN2CCC(CN3C(=O)c4cccc5cccc(c45)C3=O)CC2)cc1 (stereo not given)	none
CN(C)c1ccc(-c2c(-c3ccc4c(c3)OCO4)noc2-c2ccsc2)cn1	none
CC(OC(=O)/C=C/c1ccc2ccccc2n1)C(=O)N(C)c1ccccc1 (stereo not given)	none
Cc1ccc(CN2C(=O)CSCC2(C)C(=O)NC(C)C)cc1 (stereo not given)	none (no result: TROY NFkB inh, CF NFkB inh, KKLEB cytotox, Peg3 promoter, TWEAK Fn14 block)
Cc1c(CCC(=O)N[C@@H](CCCNC(N)=O)C(=O)O)c(=O)oc2cc3oc4c(c3cc12)CCCC4	HIF-2a inh 67
COC(=O)c1ccc(CN2C(=O)NC3(CCCc4ccccc43)C2=O)o1 (stereo not given)	none
COc1cccc(NC(=O)N2C3CCCC2CC(NC(=O)C2CC2)C3)c1 (stereo not given)	none
Cc1ccc(CN(Cc2cc3cccc(C)c3[nH]c2=O)C(=S)NCCCN(C)C)cc1	Peg3 promoter 86.7
COc1ccc(CNC(=O)C(c2ccc(C)o2)N(Cc2cccs2)C(=O)Cc2cccs2)cc1 (stereo not given)	Peg3 promoter 59.5
COc1cccc(C(=O)CC(C(=O)O)c2ccc(F)cc2)c1 (stereo not given)	none
Cc1ccc(Nc2nc(Cl)nc(NC(C)(C)C)n2)cc1	none
O=C(CC(Nc1ccc(Cl)cc1Cl)C(=O)O)c1ccccc1 (stereo not given)	TROY NFkB inh 87.0, TWEAK Fn14 block 94.5
O=[N+]([O-])c1cccc(-c2cc(-c3cc(Br)ccc3O)[nH]n2)c1	TWEAK Fn14 block 84
COc1ccc(NC(=O)c2cc(-c3cc(Cl)ccc3C)n[nH]2)cn1	none

From PubChem BioAssay
